Experiment in all cases: qHTS profiling for inhibitors of Plasmodium falciparum proliferation (AID 504749); also: nearly all actives have a fitted effect of over 60% in size
Holding throughout (conditions): P. falciparum in erythrocytes, SYBR Green DNA, 72 h; series mostly up to 28.7 µM

The test system of test [1] is N140. In outline:
(§1)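 Parasite proliferation within erythrocytes, 72 h exposure. Endpoint: SYBR Green I fluorescence after overnight lysis at room temperature. Controls: 0.29 uM artemisinin, DMSO.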

Test [2] deals with P94_40. In a few lines:
as §1

Test [3] relates to PAD. In outline:
as §1

In test [4] the test system is PC15. In a few lines: as §1
Test [5] deals with PC26. In outline:
as §1

Test [6] deals with PC49. In a few lines: as §1
In test [7] the test system is SC27B. In outline:
as §1

For test [8], the system named is TAB109. In outline:
as §1

The test system of test [9] is TAB113. In outline: as §1
Test [10] concerns P93_24. In outline:
as §1

We go through five compounds from PubChem BioAssay (NCATS).

Molecules are shown by their SMILES. Inconclusive results are not listed. Active and inactive are the calls of the source. Calls follow the shape of the dose curve; as a rule, active = well fitted inhibition curve with a large enough effect; inconclusive = small, poorly fitted or top-dose-only effect; inactive = flat fitted curve, though single readings scatter.
Potency is read from the fitted curve at half-maximal effect.

On to `C[C@]12CCC(=O)C=C1CC[C@@H]1[C@@H]2[C@@H](O)C[C@@]2(C)[C@H]1CC[C@]2(O)C(=O)COP(=O)(O)O`, for which the Potency entry in test [1], in test [2], in test [3], in test [4], in test [5] and in test [6] was “inactive” throughout. Besides, the Potency result in [7], in test [8] and in [9] was “inactive” in each case.

For the compound `CC1=C(/C=C/C(C)=C/C=C/C(C)=C/CO)C(C)(C)CCC1`, the results for the Potency in [1] and in test [9] were 8.91 µM (active) and 11.2 µM (active), respectively.

With `COC(=O)[C@H]1[C@H]2CC3c4[nH]c5ccccc5c4CCN3C[C@@H]2CC[C@@H]1O` (some centres not stated), the Potency entry in test [1], in test [10], in test [3], in test [4], in test [6] and in test [7] was “inactive” in each case. The Potency entry in [8] and in test [9] was “inactive” throughout.

Regarding `O=C(Nc1cccc(C(F)(F)F)c1)c1cc(Br)cc(Br)c1O`, the figures for the Potency in test [1], in [7] and in test [9] were 11.2 µM (active), 8.91 µM (active) and 12.6 µM (active), respectively.

With `CCCCCCOc1ccc(C(=N)N(CCCC)CCCC)c2ccccc12`, the Potency entry in test [10] is “inactive”. Moreover, the Potency in test [2] was 12.6 µM (active); in [4] it was 10 µM (active); in test [8], 7.94 µM (active); in test [9], 10 µM (active).
